Nrf2 inh: inhibitors of Nrf2 signaling. AID 504444. Potency, µM (highest dose often 46 µM), for inactives: at the top dose activity change, negative = inhibition, hits mostly inhibitors. A549 ARE-Fluc reporter, luciferase luminescence, 18-24 h. 360,000 compounds, 2.1% hits; also: potency is read from the fitted curve at half-maximal effect; % is scaled to controls: 0 for no effect and ±100 for the full control effect; nearly all actives have a fitted effect of over 60% in size
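A549 ARE_Fluc cells, 5000/well, 5% FBS OPTI-MEM; compounds in dose-response, 18-24 h at 37 °C/5% CO2; CellTiter-Fluor viability read (Ex 405/Em 525), then BugLite luciferase luminescence = Nrf2 activity.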
TrxR1 inh-1: blocks rat thioredoxin reductase 1; recombinant rTrxR1, NADPH fluorescence consumption, selenite substrate; Potency, µM (top dose mostly 114 µM), without a hit: at the top dose activity change, negative = inhibition, actives largely listed as inhibitors; 390,000 compounds, 1% hits; AID 588453; also: potency is read from the fitted curve at half-maximal effect; % is scaled to controls: 0 for no effect and ±100 for the full control effect; nearly all actives have a fitted effect of over 65% in size
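Rat TrxR1 (90 nM in the dispensed reagent) was pre-reduced with 400 uM NADPH for 5 min at room temperature, then incubated with compound for 15 min. After 400 uM selenite was added, NADPH fluorescence (Ex 340/Em 450 nm) was followed for 8 min.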
GALK inh: galactokinase (human) inhibition | P51570 | Purified GALK, Kinase-Glo residual ATP luminescence | Potency, µM (top dose mostly 57.5 µM), for inactives: top-dose activity change, negative = inhibition, usual class: inhibitors | 270,000 compounds, 0.007% hits | AID 1868; also: potency is read from the fitted curve at half-maximal effect; % is scaled to controls: 0 for no effect and ±100 for the full control effect
Target sequence (P51570 whole entry, looked up): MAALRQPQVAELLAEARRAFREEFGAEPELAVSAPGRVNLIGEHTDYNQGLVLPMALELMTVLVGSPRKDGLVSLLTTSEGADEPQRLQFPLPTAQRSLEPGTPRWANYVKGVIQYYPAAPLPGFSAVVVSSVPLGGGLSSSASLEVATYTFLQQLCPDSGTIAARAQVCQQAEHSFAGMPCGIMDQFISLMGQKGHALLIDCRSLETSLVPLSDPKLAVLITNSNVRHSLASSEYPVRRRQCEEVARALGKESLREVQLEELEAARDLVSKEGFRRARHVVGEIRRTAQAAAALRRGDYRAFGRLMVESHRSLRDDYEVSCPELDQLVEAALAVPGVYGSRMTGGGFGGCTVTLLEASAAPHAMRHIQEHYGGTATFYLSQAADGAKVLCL
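Human GALK (5 nM) with 35 uM ATP and 100 uM galactose in 20 mM HEPES pH 8.0, 5 mM MgCl2, 60 mM NaCl, 1 mM DTT, 0.01% BSA. After 1 h at room temperature, leftover ATP was read by Kinase-Glo Plus luminescence.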
A549 tox: A549 cytotoxicity, counter-screen for Nrf2 inhibitors; 390,000 compounds, 0.16% hits; AID 504648; A549 ARE-Fluc cells, CellTiter-Fluor viability, 18-24 h; Potency, µM (highest dose often 46 µM), for the others: top-dose activity change, negative = cytotoxicity, usual class: inhibitors; also: potency is read from the fitted curve at half-maximal effect; % is scaled to controls: 0 for no effect and ±100 for the full control effect
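A549 ARE_Fluc cells in 5% FBS OPTI-MEM were exposed to compounds in concentration-response for 18-24 h at 37 deg C. Viability was read by CellTiter-Fluor fluorescence (Ex 405/Em 525) after 30 min, before the luciferase read.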
TrxR1 substrate: is turned over as a substrate by rat TrxR1 | purified TrxR1 substrate turnover, NADPH consumption readout | Potency, µM (series often up to 114 µM), for inactives: at the highest dose activity change, negative = substrate turnover | AID 588456 | 390,000 compounds, 0.01% hits; also: potency is read from the fitted curve at half-maximal effect; % is scaled to controls: 0 for no effect and ±100 for the full control effect; nearly all actives have a fitted effect of over 50% in size
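Rat TrxR1, dispensed at 90 nM, was prereduced with 400 uM NADPH (final) for 5 min at ~22 deg C, then incubated with compound 15 min before 400 uM selenite. A first-read NADPH fluorescence drop versus no-compound background flagged substrates.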
Nrf2 ARE act: activates Nrf2 signaling; AREc32 ARE-luciferase reporter (MCF7-derived line), luminescence, 24 h; Potency, µM (series often up to 46.1 µM), for inactives: at the highest dose activation, most hits filed as activators; 410,000 compounds, 0.31% hits; also: potency is read from the fitted curve at half-maximal effect; % of control where 0% means no effect; nearly all actives have a fitted effect of over 65% in size
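ARE-driven firefly luciferase activity in AREc32 cells measured after a 24 hr compound exposure at 37 deg C, using Steady-Glo reagent and a 30 min room-temperature hold.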
TRb SRC2 Alpha: disrupts human TRb binding to SRC2 peptide in AlphaScreen; shares compounds with TrxR1 inh-1; AlphaScreen TRb LBD-SRC2 peptide binding, luminescence; Potency, µM; 30 compounds, 50% hits; AID 2444; calls by dose curve
HepG2 tox: counter-screen for TRb-SRC2 inhibitors: HepG2 cytotoxicity. shares compounds with TrxR1 inh-1. HepG2 viability, ATP luminescence (CellTiter-Glo), 72 h. Potency, µM. 40 compounds, 50% hits; calls by dose curve
AR-SRC2 inh: AR-SRC2 (human) interaction inhibition, selectivity | shares compounds with TrxR1 inh-1 | AR-LBD Tx-SRC2-3 fluorescence polarization, 3 h | calls only | 25 tested, under 10 active | AID 2448; call rule not given here
PPARg-DRIP2 inh: PPARg-DRIP2 (human) interaction inhibition, selectivity; shares compounds with TrxR1 inh-1; PPARg LBD / Texas Red DRIP-2 peptide, fluorescence polarization, 3 h; Potency, µM; 25 tested, under 10 active; AID 2449; calls by dose curve
VDR SRC2 FP: disrupts human vitamin D receptor binding to SRC2 peptide. VDR LBD/SRC2-3 peptide, fluorescence polarization, 3 h. 25 tested, under 10 active. shares compounds with TrxR1 inh-1. Potency, µM; calls by dose curve
TRb-SRC2 FP Fluo: TRb-SRC2 (human) inhibition, fluorescein FP confirmation; Potency, µM; TRb LBD / fluorescein-SRC2 peptide, fluorescence polarization; 20 tested, under 10 active; shares compounds with TrxR1 inh-1; AID 2487; call rule not given here
GR counterassay: inhibits human glutathione reductase in TrxR1 counterassay. shares compounds with TrxR1 inh-1. purified GR, DTNB reduction absorbance 405 nm kinetic. activity change, negative = inhibition, % at 57.1 µM. 55 tested, under 10 active. AID 652020
TrxR1 inh-2: validation of rat thioredoxin reductase 1 inhibitors. 55 compounds, 50% hits. recombinant TrxR1, NADPH fluorescence consumption, selenite substrate. shares compounds with TrxR1 inh-1. Potency, µM, actives largely listed as inhibitors
TrxR1 insulin MOA: inhibits TrxR1-driven insulin reduction; TrxR1 Trx-coupled insulin reduction, NADPH absorbance 340 nm; 55 compounds, 20% hits; Potency, µM; shares compounds with TrxR1 inh-1;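 active = compounds with a measured potency under 100 micromolar; inconclusive = filed, but no rule given; inactive = potency at or above that, or unmeasurable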
TrxR1 inh-3: blocks rat TrxR1 reduction of DTNB. purified TrxR1, DTNB reduction, A412. 55 compounds, 90% hits. shares compounds with TrxR1 inh-1. Potency, µM;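 active = a half-inhibiting concentration could be measured and was below 100 µM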
An asterisk follows results filed as active; i = inactive; ? = inconclusive; / = not tested or not shown; [ ] = dose if it differs, or a comment. An excerpt weighted towards active compounds, which were near 3% of everything screened. Unless noted, calls follow the shape of the dose curve; as a rule, active = well fitted curve in the direction sought with a large enough effect; inconclusive = small, poorly fitted or top-dose-only effect, or another doubt; inactive = no such curve, though single readings can be large; an effect the other way counts as inactive or inconclusive.

SMILES	Nrf2 inh	TrxR1 inh-1	GALK inh	A549 tox	TrxR1 substrate	Nrf2 ARE act	others
Cc1ccccc1NC(=O)COC(=O)c1ccc(S(C)(=O)=O)c([N+](=O)[O-])c1	?	2.5µM*	-7%	?	2%	-3%	TRb SRC2 Alpha=28µM*;HepG2 tox=?;AR-SRC2 inh=i;PPARg-DRIP2 inh=i;VDR SRC2 FP=i;TRb-SRC2 FP Fluo=i
CC(=O)NC(CC(=O)OCC(=O)N1CCN(S(=O)(=O)c2ccc(Cl)cc2)CC1)c1ccccc1 (configuration not stated)	-15%	2%	/	0%	-8%	0%
O=C(CCSCc1cnn(-c2ccccc2)c1-n1cccc1)NCc1ccc(Cl)cc1	?	3%	/	-1%	11%	0%
Cc1ccc(-n2c(=O)c3c(C)c(C(=O)N(C)C)sc3n(CC(=O)C(C)(C)C)c2=O)cc1C	/	11%[57.1 µM]	/	-11%	-3%[57.1 µM]	-1%
COc1ccc(NC(=O)c2ccc3oc(=O)c(S(=O)(=O)c4ccc(C)cc4)cc3c2)cc1OC	3%	35%	/	9%	4%	9%
CS(=O)(=O)c1ccc(C(=O)OCC(=O)N2CC(=O)Nc3ccccc32)cc1[N+](=O)[O-]	-2%	2.8µM*	/	-8%	0%	/	TRb SRC2 Alpha=10µM*;HepG2 tox=16µM*;AR-SRC2 inh=i;PPARg-DRIP2 inh=15µM*;VDR SRC2 FP=64µM*;TRb-SRC2 FP Fluo=2.8µM*
Cc1ccccc1NC(=O)Cn1c(=O)n(Cc2ccc3c(c2)OCO3)c(=O)c2ccc(C(=O)NC3CCCCC3)cc21	-19%	23%	/	-7%	8%	0%
Cc1ccc2sc(NC(=O)C3CC3)nc2c1C	?	22%	0%	0%	3%	14%
CCOC(=O)CSc1[nH]c2cc(OC)ccc2c1[N+](=O)[O-]	4%	-53%	0%	-5%	12%[57.1 µM]	3%
CCc1c(C(C)S(=O)(=O)c2ccccc2)[nH]c(=O)n1CC (configuration not stated)	3%	1.8µM*	3%	8%	-16%[57.1 µM]	0%	GR counterassay=-13;TrxR1 inh-2=2.4*;TrxR1 insulin MOA=4µM*;TrxR1 inh-3=0.045µM*
CS(=O)(=O)c1ccc(C(=O)OCC(=O)Nc2cc(C(F)(F)F)ccc2Cl)cc1[N+](=O)[O-]	-9%	8.9µM*	/	-1%	1%	/	TRb SRC2 Alpha=17µM*;HepG2 tox=17µM*;AR-SRC2 inh=i;PPARg-DRIP2 inh=i;VDR SRC2 FP=?;TRb-SRC2 FP Fluo=i
